# NPC1 promoter act = activates the NPC1 promoter; Huh7 NPC1 promoter luciferase reporter, 24 h; Potency, µM (series often up to 9.22 µM), inactives show at the top dose activation, most hits filed as activators; 320,000 compounds, 2.4% hits; further: % of control where 0% means no effect; nearly all actives have a fitted effect of over 60% in size
#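 Quantitative HTS used a cell-based reporter: Huh7 cells stably bearing the NPC1 promoter upstream of luciferase were treated with compounds for 24 h, and promoter activation was read as luminescence.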
# ELG1 genotox = induces genotoxicity in HEK293T cells with luciferase-tagged ELG1; 330,000 compounds, 1.3% hits; AID 504466; Potency, µM (highest dose often 46 µM), for the others: at the top dose activity change, positive = activation, most hits filed as activators; HEK293T ELG1-luciferase reporter, luminescence, 16 h; further: % of control where 0% means no effect; nearly all actives have a fitted effect of over 60% in size
#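 Step 1: seed 2,000 HEK293T ELG1-luciferase cells per well. Step 2: add compound or DMSO, incubate 16 hr at 37 °C. Step 3: ONE-Glo, 30 min at room temperature, read luminescence.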
# SMN2 splice up = increases expression of the SMN2 splice variant | HEK293 SMN2-luciferase splicing reporter, luminescence, 30-36 h | Potency, µM (highest dose often 46.1 µM), without a hit: at the top dose activity change, positive = activation, actives largely listed as activators | 210,000 compounds, 2.8% hits; further: % of control where 0% means no effect; nearly all actives have a fitted effect of over 55% in size
#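 HEK293 cells carry an SMN2 […]–luciferase reporter in which exon 7 inclusion puts luciferase in frame. Cells were plated 10-12 h before compound addition, then incubated 30-36 h at 37C. ONE-Glo luminescence was read; sodium butyrate at 4.5 mM final served as control.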
# Rab9 prom act = activators of Rab9 promoter. Huh7 Rab9 promoter-luciferase reporter, luminescence, 24 h. 320,000 compounds, 2.8% hits. Potency, µM (top dose mostly 9.22 µM), inactives show at the highest dose activation, negative = inhibition, most hits filed as activators. AID 485297; further: % of control where 0% means no effect; nearly all actives have a fitted effect of over 60% in size
#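 Steps: seed 1500 Huh7 Rab9-luc cells per well, rest 2 h at 37 °C; add compound in DMSO; incubate 24 h; add luciferase reagent, 10 min ambient; read luminescence.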
# FLuc counter = counter-screen for miR-21 project: firefly luciferase inhibitors or activators; Potency, µM (highest dose often 57.5 µM), for inactives: at the highest dose activity change, negative = inhibition, hits mostly inhibitors; purified FLuc, Km substrates, luminescence inhibition; 360,000 compounds, 6.9% hits; P08659; AID 588342;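 further: plate controls were vehicle for no effect and reference inhibitor for full effect; nearly all actives have a fitted effect of over 55% in size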
# Target sequence (P08659 whole entry, looked up): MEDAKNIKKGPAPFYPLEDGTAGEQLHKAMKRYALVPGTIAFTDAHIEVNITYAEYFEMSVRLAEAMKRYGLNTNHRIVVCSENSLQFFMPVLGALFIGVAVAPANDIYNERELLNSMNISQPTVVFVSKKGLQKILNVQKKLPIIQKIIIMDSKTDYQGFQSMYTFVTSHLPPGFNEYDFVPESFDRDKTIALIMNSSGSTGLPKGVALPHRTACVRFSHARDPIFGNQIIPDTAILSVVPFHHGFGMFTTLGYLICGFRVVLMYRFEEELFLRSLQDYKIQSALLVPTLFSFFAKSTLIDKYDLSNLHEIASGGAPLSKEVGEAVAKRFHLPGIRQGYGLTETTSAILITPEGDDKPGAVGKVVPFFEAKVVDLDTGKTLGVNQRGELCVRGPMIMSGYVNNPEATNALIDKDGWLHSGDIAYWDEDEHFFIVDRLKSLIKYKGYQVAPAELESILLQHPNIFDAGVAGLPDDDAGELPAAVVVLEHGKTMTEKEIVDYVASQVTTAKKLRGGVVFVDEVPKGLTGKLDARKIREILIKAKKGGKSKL
#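 Biochemical qHTS of compounds, final roughly 60 µM downward over six points, against 10 nM purified firefly luciferase using Km concentrations of substrates (10 uM D-luciferin, 10 uM ATP) in Tris acetate pH 7.5 buffer; luminescence output.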
# * marks the source's active call; other numbers are inactive results; ? = inconclusive; nt = not tested or not shown; [ ] = dose if it differs, or a comment. This is a sample that favours compounds with a hit; in the whole collection about 7.4% have one here. The call rests on the fitted dose curve; in most records, active means well fitted curve in the direction sought with a large enough effect; inconclusive means small, poorly fitted or top-dose-only effect, or another doubt; inactive means no such curve, though single readings can be large; an effect the other way counts as inactive or inconclusive. Potency means the concentration at half of the fitted maximal effect.
SMILES,NPC1 promoter act,ELG1 genotox,SMN2 splice up,Rab9 prom act,FLuc counter
CC1CCCN(c2ccc3nc4ccccc4c(=O)n3n2)C1 (stereo not drawn),?,-12%,1.3µM*,?,1.1µM*
Cc1cccc(OC(C)C(=O)N2CCN(Cc3ccc4c(c3)OCO4)CC2)c1 (stereo not drawn),-3%,-14%,nt,0%,6%
O=C(Nc1nnc(Cc2ccc(Cl)cc2)s1)c1cccs1,17%,21%,15%,20%,-1%
COC(=O)c1c(S(C)(=O)=O)nc(-c2ccccc2)[nH]c1=O,-4%,2%,?,-7%,-2%
COC(=O)c1ccccc1N(C)S(=O)(=O)c1cc2c3c(c1)CC(=O)N3CCC2,nt,nt,nt,nt,-3%
O=C(Nc1nc(COc2ccccc2)cs1)C12CC3CC(CC(C3)C1)C2,12%,?,-69%,23%,15µM*
COc1ccc(-c2noc(CCC(=O)O)n2)cc1,-5%,0%,-17%,-12%,-26%
CC(=O)Nc1ccc(S(=O)(=O)Oc2cccc(/C=C3\SC(N)=NC3=O)c2)cc1,0%,29%,6%,4%,1%
CN1CCN(C(=O)COCc2cc(-c3ccc4c(c3)OCO4)on2)CC1,2%,9%,nt,14%,-18%
O=C(NCC1CCCO1)c1nn2cccnc2c1Cl (stereo not drawn),13%,?,22µM*,22%,-15%
Cc1ccc(NC(=O)C2COc3ccccc3O2)nc1 (stereo not drawn),24%,10µM*,-6%,27%,13µM*
Cc1ccc(C(=O)OCC(=O)c2ccccc2)cc1,0.32µM*,0.58µM*,nt,0.56µM*,1.9µM*
O=C(Nc1ccc(N2CCCC2)cc1)c1ccc(Br)o1,0.5µM*,?,?,0.35µM*,11µM*
COC(=O)c1ccc(Oc2nc(C(N)=O)cc(-c3ccccc3)n2)cc1,2%,4%,-42%,-3%,1%
O=C(Nc1ccsn1)c1ccc(Cl)cc1Cl,3.2µM*,?,nt,?,?
Oc1ccc(N2CCN(C(=S)NCCc3ccccc3)CC2)cc1,?,3%,-49%,18%,?
Cc1coc2cc3oc(=O)c(CCC(=O)N4CCCCC4)c(C)c3cc12,nt,nt,11%,nt,-20%
CCCCOC(=O)Nc1ccc(N2CCOCC2)cc1,?,?,11µM*,3.2µM*,15µM*
O=c1c(Cl)c(N/N=C/c2ccc(Cl)cc2)cnn1-c1ccccc1,0.56µM*,6%,-7%[1.84 µM],0.32µM*,-4%
CCNc1nc(N)nc(Oc2ccc(C(=O)OC)cc2)n1,?,12µM*,25µM*,3.2µM*,19µM*
CCOc1cc(/C=C2\C(=N)N3N=C(S(=O)(=O)CC)SC3=NC2=O)ccc1OC(=O)c1ccco1,2%,9%,nt,-2%,-12%
COc1ccc(-c2nnc(SCC(C)C)o2)cc1,1µM*,?,nt,0.63µM*,1.5µM*
Cc1ccc(C2CCN(C(=O)Nc3ccc(F)cc3)C2)cc1 (stereo not drawn),?,?,nt,?,24µM*
CCSc1nsc(NC(=O)Nc2cccc(F)c2)n1,-7%,-1%,nt,-23%,19µM*
Cc1cc(N)n2ncc(-c3cccc(Br)c3)c2n1,?,16µM*,22%,2.8µM*,15µM*
SMILES,NPC1 promoter act,ELG1 genotox,SMN2 splice up,Rab9 prom act,FLuc counter
CN(C)C(=O)c1ccc(NC(=O)COC(=O)/C=C/c2cccs2)cc1,4%,-2%,nt,0%,2%
Cc1c(NC(=O)COC(=O)CSc2ccc(C(N)=O)cc2[N+](=O)[O-])c(=O)n(-c2ccccc2)n1C,-3%,2%,nt,10%,-4%
Clc1ccc(-c2csc(N3CCC(c4ccccc4)C3)n2)cc1 (stereo not drawn),3.5µM*,?,2%,3.5µM*,2.7µM*
COc1ccccc1/C=N/NC(=Nc1ccc(C)cc1)c1nc2ccccc2s1,6%,?,-27%,16%,17µM*
O=C(Nc1ccc(N2CCN(C(=O)c3ccco3)CC2)cc1)c1ccccc1Br,7%,-17%,nt,1%,1%
COc1cc([N+](=O)[O-])ccc1NC(=O)Nn1cnnc1,-6%,4%,nt,7%,1%
C/C(=N/NC(=O)c1ccccc1)C(=O)O,3.5µM*,?,nt,3.5µM*,3.4µM*
O=C(c1ccccc1)c1cccc(NC(=O)c2ccc(Br)o2)c1,3%,4%,4%,?,24µM*
O=C(Nc1cccc([N+](=O)[O-])c1)c1ccc2ccccc2c1O,?,15%,nt,?,0.67µM*
CCOC(=O)CC1=NN(c2ccccc2)C(=O)C1,-1%,-2%,5%,1%,-2%
O=C(CSc1ncc(-c2ccc(Cl)cc2)[nH]1)Nc1ccccc1F,nt,nt,-13%,nt,?
Cc1ccc(C(=O)CC(=O)c2ccccc2)cc1,2.5µM*,25%,nt,2.2µM*,9.5µM*
CCOc1cc(/C=C2\C(=O)N(CCC#N)N=C2C)ccc1OCC(N)=O,-1%,2%,27%,-8%,-14%
CCOC(=O)/C(C#N)=C\c1ccc(N2CCN(C)CC2)cc1,-1%,4%,1%,-3%,12µM*
CN(C)c1ccc(N2CN=C3SCC(=O)N3C2)cc1,15%,?,-12%,6%,11µM*
COc1ccc(Cn2ccc3nc(C)c(C(=O)Nc4ccc(OC(F)(F)F)cc4)cc3c2=O)cc1,nt,nt,nt,nt,1%
O=C1c2cccc3cccc(c23)C(=O)N1CC1CCN(CC(O)COc2ccc3ccccc3c2)CC1 (stereo not drawn),?,8%,10%,0%,12µM*
CCc1nonc1NC(=O)c1oc2ccc(Br)cc2c1C,21%,10%,-1%,24%,0%

# Screening data deposited in PubChem BioAssay by National Center for Advancing Translational Sciences (NCATS).
